Data published in PubChem BioAssay AID1259421 (Broad Institute, 2018).
Where “and” joins values, the source holds several entries; their conditions need not be identical. Identical values can stand only once. Screen size: about 6,400 compounds; about 610 (9.5%) were called active. No stated cut-off is given here; in the data, active means activity change below about -70%; inconclusive means no clear call, values can overlap the other calls; inactive means above that. The full list was thinned out, with actives kept by preference. A structure can be active in one record and inactive in another.

Assay: T. gondii ME49Luc in HeLa cells, luciferase assay, 72 h, no IFN-y (AID 1259421)
Conditions: stronger effect = lower value, concentration not given here

Row | Compound | activity change, negative = inhibition
1 | O=C(OC1C[C@H]2CC[C@@H](C1)[N+]21CCCC1)C(O)(c1ccccc1)c1ccccc1 (some centres undefined) | 13% (inactive)
2 | O=C(O)[C@H](Cc1ccc(Nc2nccc3ccncc23)cc1)NC1=C(Br)C(=O)C12CCCCC2 | -35.7% (inactive)
3 | COc1cc([C@@H]2Oc3c(O)cc([C@H]4Oc5cc(O)cc(O)c5C(=O)[C@@H]4O)cc3[C@H]2CO)ccc1O | -10.5% (inactive)
4 | C=C[C@@]1(C)CC(=O)[C@@]2(O)[C@](C)(O1)[C@@H](O)[C@@H](O)C1C(C)(C)CC[C@H](O)[C@@]12C (some centres undefined) | 11.2% (inactive)
5 | CC(C)[C@H](C(=O)Nc1ccc(C(=O)NO)cc1)c1ccccc1 | -78.5% (active)
6 | C=CC1=C(C(=O)O)N2C(=O)[C@@H](NC(=O)/C(=N/O)c3csc(N)n3)[C@H]2SC1 | 5.5% (inactive)
7 | COC1CCC(N(C(=O)C2CCC(C)CC2)c2cc(C3=CCCCC3)sc2C(=O)O)CC1 (centres undefined) | 5.25% (inactive)
8 | C[C@]1(Cn2ccnn2)C(C(=O)O)N2C(=O)CC2S1(=O)=O (some centres undefined) | 0.084% (inactive)
9 | C[C@H](Oc1ccc(S(C)(=O)=O)cc1C(=O)N1CCN(c2ncc(C(F)(F)F)cc2F)CC1)C(F)(F)F | -27.8% (inactive)
10 | CC(=O)Nc1ccccc1 | 7.35% (inactive) and 14.6% (inactive)
11 | CCCCCOC(=O)Nc1nc(=O)n([C@@H]2O[C@H](C)[C@@H](O)[C@H]2O)cc1F | -63.1% (inactive) and -62.7% (inactive)
12 | Clc1ccc(C(Cn2ccnc2)OCc2ccc(Sc3ccccc3)cc2)c(Cl)c1 (centres undefined) | -73.4% (active)
13 | COc1cccc(-c2cc(=O)c3cc(OC)ccc3o2)c1 | 316% (inactive)
14 | Cc1ccc(/C(=C\CN2CCCC2)c2ccccn2)cc1 | 0.786% (inactive) and 2.04% (inactive)
15 | CS(=O)(=O)Nc1ccc2oc3c(OC(F)F)ccc(C(=O)Nc4c(Cl)cncc4Cl)c3c2c1 | 27.8% (inactive)
16 | CC(=O)c1ccc(N2CCOCC2)cc1O | 0.777% (inactive)
17 | CN(C)N(C)C(=O)[C@@]1(Cc2ccccc2)CCCN(C(=O)[C@@H](Cc2c[nH]c3ccccc23)NC(=O)C(C)(C)N)C1 | 17.2% (inactive)
18 | NS(=O)(=O)c1cc2c(cc1Cl)NC(CC1CCCC1)NS2(=O)=O (centres undefined) | 18.7% (inactive)
19 | O=C(Nc1cc(Cl)cc(Cl)c1O)c1c(O)c(Cl)cc(Cl)c1Cl | 1.68% (inactive)
20 | C#CC1(OCC(O)CN2CCN(c3cccc(C(F)(F)F)c3)CC2)CCCCC1 (centres undefined) | -34.5% (inactive)
21 | CC(C)c1cc(C(=O)N2Cc3ccc(CN4CCN(C)CC4)cc3C2)c(O)cc1O | -63.5% (inactive)
22 | Oc1ccccc1-c1nnco1 | 11.7% (inactive)
23 | O=C1CC2(CCCC2)CC(=O)N1CCCCNCC1COc2ccccc2O1 (centres undefined) | 21% (inactive) and 7.16% (inactive)
24 | CC/C=C\C/C=C\C/C=C\CCCCCCCC(=O)O | 11.4% (inactive)
25 | CCOC(=O)[C@H](CCc1ccccc1)N[C@@H](C)C(=O)N(CC(=O)O)C1Cc2ccccc2C1 | 7.2% (inactive)

Row | Compound | activity change, negative = inhibition
26 | O=C(CS(=O)Cc1ccco1)NC/C=C\COc1cc(CN2CCCCC2)ccn1 (centres undefined) | 8.76% (inactive)
27 | C[C@]12CC[C@@H]3c4ccc(O)cc4C[C@@H](CCCCCCCCCS(=O)CCCC(F)(F)C(F)(F)F)[C@H]3[C@@H]1CC[C@@H]2O (some centres undefined) | -83.4% (active)
28 | CCCCCS(=O)(=O)CCCCCCCCCCn1c(-c2ccc(O)cc2)c(C)c2cc(O)ccc21 | -63.6% (inactive) and -77.2% (active)
29 | C#C[C@]1(OC(C)=O)CC[C@H]2[C@@H]3CCC4=C[C@@H](OC(C)=O)CC[C@@H]4[C@H]3CC[C@@]21C | -38.3% (inactive) and 1.4% (inactive)
30 | C[C@]12C=CC(=O)C=C1CCC1C2[C@@H](O)C[C@@]2(C)C1CC[C@]2(O)C(=O)CO (some centres undefined) | 1.25% (inactive) and -8.87% (inactive)
31 | CC(C)C[C@H](NC(=O)[C@H](Cc1ccccc1)NC(=O)c1cnccn1)B(O)O | -73.2% (active) and -72% (active)
32 | Nc1ncnc2c1C(=O)N(c1ccc(C3CCC(CC(=O)O)CC3)cc1)CCO2 (centres undefined) | 6.2% (inactive)
33 | C[C@@]1(C(=O)Nc2ccc(F)nc2)CCCN1c1nc(Nc2cc(C3CC3)[nH]n2)c2cccn2n1 | -54.4% (inactive)
34 | OCCOCCN1CCN(Cc2cccc(Oc3ccccc3)c2)CC1 | 8.65% (inactive)
35 | O=c1[nH]c(=O)n([C@H]2C[C@H](O)[C@@H](CO)O2)cc1Br | 12.7% (inactive)
36 | CN(C)C1C(=O)C(C(N)=O)C(=O)C2(O)C(=O)C3C(=O)c4c(O)ccc(Cl)c4C(O)C3CC12 (centres undefined) | 321% (inactive)
37 | Cc1cc2nc3c(=O)[nH]c(=O)nc-3n(CC(O)C(O)C(O)CO)c2cc1C (centres undefined) | 28.7% (inactive) and -4.94% (inactive)
38 | CCc1cnc(N2CCC(c3nc(COc4ccc(-n5cnnn5)cc4)cs3)CC2)nc1 | -26.5% (inactive)
39 | CCCCCCCCNC(C)C(O)c1ccc(SC(C)C)cc1 (centres undefined) | -84.8% (active) and -78% (active) and 18.5% (inactive)
40 | CSCC[C@H](NC(=O)[C@@H](N)Cc1c[nH]c2ccccc12)C(=O)N[C@@H](CC(=O)O)C(=O)N[C@@H](Cc1ccccc1)C(N)=O | 17% (inactive)
41 | NC(=O)Nc1cc(-c2cccc(F)c2)sc1C(=O)N[C@H]1CCCNC1 | -74.8% (active) and -87.7% (active)
42 | O=Cc1ccccc1O[C@@H]1O[C@H](CO)[C@H](O)[C@@H](O)[C@H]1O | 4.65% (inactive)
43 | CC(COc1ccccc1)NC(C)[C@H](O)c1ccc(O)cc1 (some centres undefined) | 7.25% (inactive) and 9.37% (inactive)
44 | COc1ccc(-c2cc(=O)c3c(O)cc(O[C@@H]4O[C@@H](CO[C@@H]5O[C@H](C)[C@@H](O)[C@H](O)[C@H]5O)[C@H](O)[C@@H](O)[C@H]4O)cc3o2)cc1O | 6.66% (inactive)
45 | O=c1[nH]c(=O)c2cn[nH]c2[nH]1 | -8.15% (inactive)
46 | O=c1c(O)c(-c2ccccc2)oc2cc(O)ccc12 | 31.5% (inactive)
47 | Oc1ccc2c(c1)OCC1(O)Cc3cc(O)c(O)cc3C21 (centres undefined) | -0.693% (inactive)
48 | Cc1nc(N)sc1-c1ccnc(Nc2ccc(N3CCOCC3)cc2)n1 | -80.3% (active)
49 | CO/N=C(/C(=O)NC1C(=O)N2C(C(=O)O)=C(C[N+]3(C)CCCC3)CSC12)c1csc(N)n1 (centres undefined) | 6.5% (inactive)
50 | NC(Cc1ccccn1)c1ccccc1 (centres undefined) | 13% (inactive)

Row | Compound | activity change, negative = inhibition
51 | C[C@H](Oc1cc(-c2cnn(C3CCNCC3)c2)cnc1N)c1c(Cl)ccc(F)c1Cl | -84.6% (active) and 9.96% (inactive)
52 | NC(=O)c1ccc([N+](=O)[O-])cc1Cl | 17.4% (inactive) and 18.6% (inactive)
53 | CC(=O)c1ccc(O)c(C(N)=O)c1 | 7.8% (inactive)
54 | N#CC[C@H](C1CCCC1)n1cc(-c2ncnc3[nH]ccc23)cn1 | 27.9% (inactive) and 17.6% (inactive)
55 | CCCCCCCCCCCCCCCC[n+]1ccccc1 | -12.3% (inactive) and -82.5% (active)
56 | CCn1cnc(C(=O)NC)c1C(=O)NC | 4% (inactive)
57 | C#CC1(OCC(O)CN2CCN(c3ccccc3OC)CC2)CCCCC1 (centres undefined) | 9.69% (inactive)
58 | NCCNS(=O)(=O)c1cccc2c(Cl)cccc12 | -0.625% (inactive)
59 | CN1C2CCC1CC(OC(=O)c1c[nH]c3ccccc13)C2 (centres undefined) | 2.23% (inactive)
60 | COc1c(O)cc2oc3cc(O)c(CC=C(C)C)c(O)c3c(=O)c2c1CC=C(C)C | -80.8% (active)
61 | CCOC(CN1CCN(CC(C)C(=O)c2ccccc2)CC1)c1ccccc1 (centres undefined) | 31.9% (inactive)
62 | O=C(/C=C/c1ccc(O)c(O)c1)OC(Cc1ccc(O)c(O)c1)C(=O)O (centres undefined) | 2.52% (inactive)
63 | CC(=O)Oc1ccc2c(c1C(C)C)CCC1C(C)(C)CCC[C@]21C (some centres undefined) | -4.41% (inactive)
64 | COc1ncc(-c2ccc3nccc(-c4ccnnc4)c3c2)cc1NS(=O)(=O)c1ccc(F)cc1F | -79.5% (active)
65 | NC1=NCN([C@H]2C[C@@H](O)[C@@H](CO)O2)C(=O)N1 | 13.9% (inactive)
66 | CN(C)[C@@H]1CCc2[nH]c3ccc(NC(=O)c4ccc(F)cc4)cc3c2C1 | 0.289% (inactive) and 6.81% (inactive)
67 | CN1CC[C@@H](NC(=O)Nc2ccc(C#N)cc2)C[C@@H]1c1nc2ccccc2[nH]1 | 7.93% (inactive)
68 | O=C(Nc1ccccc1)NC1CC(C(=O)O)Nc2cc(Cl)cc(Cl)c21 (centres undefined) | 13% (inactive)
69 | O=c1c(-c2ccc(O)cc2)coc2c([C@@H]3O[C@H](CO)[C@@H](O)[C@H](O)[C@H]3O)c(O)ccc12 | -0.619% (inactive)
70 | CC(Cc1ccccc1)(NC(=O)CN)c1ccccc1 (centres undefined) | -47.2% (inactive) and 8.98% (inactive)
71 | CN(Cc1cnc2nc(N)nc(N)c2n1)c1ccc(C(=O)NC(CCC(=O)O)C(=O)O)cc1 (centres undefined) | -57.2% (inactive) and 1.6% (inactive)
72 | CCCCN(Cc1ccc(C(=O)NO)cc1)C(=O)Nc1ccccc1 | -84.4% (active)
73 | Cc1cccc(/C=N/Nc2cc(N3CCOCC3)nc(OCCc3ccccn3)n2)c1 | -83.9% (active)
74 | COc1cc(/C=C/c2ccc(OC)cc2OC)cc(OC)c1 | -58.6% (inactive) and -57.8% (inactive)
